The first experiment deals with LXRb homodimer (NR concentration 270 nM). Put plainly: PBM binding z-score (relative to random genomic background probes); higher = stronger binding; sequences stand for … in GC…GCGATTGACAGCGTAGAATGAAGG
A digest of the protocol: (§1)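 For binding z-scores, the reference was random background probes on custom Agilent 4×180K protein-binding microarrays. These arrays were incubated 1 h with ligand-free nuclear receptor dimers in PBS pH 7.4, 2% milk, 0.02% Triton X-100, 1 mM DTT, 0.2 mg/mL BSA and 0.4 mg/ml salmon testes DNA. Fluorescence was scanned after antibody detection of each partner (one per run) and regression-normalized.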
CAAACTAGGTCACCGGAAGGTCCAAGTCCGCATG registered a PBM binding z-score of 0.547.

For the sequence TCTTGTAGATCATTAGAGGTTAAGAAAGTGCGCT, the PBM binding z-score is 0.3.

Take TCTTGTAGATCAACAGGAGGCTAAGAAAGATCGA: the PBM binding z-score was -0.588.

Take TTAACAAGGTGAGCTGAGGTCGTTGATCCAACTC: the PBM binding z-score was -0.886.

In the case of ACAGACAGGTGAGTGAAGCTAACTCAGCTGGACG, the PBM binding z-score was -0.79.

For GCTGCTAGGTCAGGTTGGTCAGCTTACGGGTACG, the PBM binding z-score is -0.0807.

ACTAGCAGGCCAAGTTTGGGTCACACAAACAAAG: the PBM binding z-score is -0.354.

In the case of TCTTGTAGATCAATAGCGGTTAAGAAAGTGCGCT, the PBM binding z-score was -0.253.

On to ATCTCGAGGTAAGACTCAGTTCAGTGAAGAACGC, for which the PBM binding z-score was -0.194.

AGAATGAGGTTAATATCAGGGAAACAGAATACAT: the PBM binding z-score amounted to 0.272.

For the sequence GCTAGCAGGCCATTTGGGTCATTCAATGACGGGC, the PBM binding z-score was -1.08.

For GATACAGGGCCAAGGCCAGAGTACGCGTATTGAT, the PBM binding z-score was -1.09.

In turn, CGAAATAGGTCAAGGACAGTGAATCTCCGCACGC registered a PBM binding z-score of 0.676.

ATCTCTAGGTAAACAAGTTCAGTGAATGCCGAAC gave a PBM binding z-score of 0.583.

As for AGATGTAGGTTATCGGGTCATTCAGTTTGCGCAT, the PBM binding z-score amounted to 0.639.

TCGTGTAGGTTAGTCGGGGCATTCAGCCAACATA: the PBM binding z-score was found to be 0.252.

For the sequence TCTCAAAGTTCAAAGGTAACGTAAGTATCCACAC, the PBM binding z-score came to 2.02.

TCATATAGGTAAACAGATGAAAGTCCGTAAGTTA: the PBM binding z-score was -0.0548.

On to CCTGCTAGGTCAGTGGTCAGCTAAAGCAGCTCGC, for which the PBM binding z-score is -0.638.

For TAAACAGGGTCAAAGGCCAGAGTACGAATGTCGA, the PBM binding z-score worked out at 1.48.

As for AGGACGAGGGCACGCTGAGTTGATAGCAGAGTAG, the PBM binding z-score is -1.02.

On to GATACAGGGTCAGCTGGAGGCCAGAGTATGGAAA, for which the PBM binding z-score is -0.887.

On to CGTCCGAGGTCAGCAGGTCAGTGAAAGCGACGTG, for which the PBM binding z-score was determined as 0.00416.

Turning to ATACCAAGGCGATCGTGAGGTCGTTGATACTAAC, the PBM binding z-score is -0.375.

Regarding TAGAGTAGGTTAGGGGCATTCAGAATGGCGTCGA, the PBM binding z-score stood at 2.45.

With CCTTACGGGTCAACGTTATAGCACGGGTGGTACG, the PBM binding z-score was -0.125.

As to ATACCAAGGTGATCGTAAGGTCGTTGATACTAAC, the PBM binding z-score was -0.157.

ATACCAAGGTGATCGTGAGGTCGTGGATACTAAC: the PBM binding z-score was -0.127.

For GCTCGGTGGACAAGGTCAGAGCTTTGTCCGTAGA, the PBM binding z-score is -1.16.

Regarding CCTAGCTGGTCAGGAGGTCACACACCGGATATGA, the PBM binding z-score was 0.171.

In the case of AGAATGAGGTTATTAAGTTCAGGGAATTGCGGTC, the PBM binding z-score stood at 0.228.

The sequence TCTTGTAGATCAAAGGTTAACAAAGCCGAAGCCT displayed a PBM binding z-score of 0.107.

For the sequence CGTGCAAGGTCAGCAGGTCAGTGAAAGCGACGTG, the PBM binding z-score is -0.32.

In the case of GCGACTGGGGCATCAGCAGGTTACCAGAACTTAA, the PBM binding z-score was -1.13.

Regarding AGTCAAAGTTCATCTATGTAACGTAAGATATGCT, the PBM binding z-score is 1.69.

For the sequence AGTCATAGTTCAGGACGAGGTAACGTAAAGCACG, the PBM binding z-score worked out at 0.0216.

With AGTCAAAGTGCACTAGGTAACGTAAGATTCAGCT, the PBM binding z-score is -0.424.

Regarding TCGAGAAGGTTACCAATGGGGCATTCAGCTTTCT, the PBM binding z-score was -0.525.

In turn, TCTAGTTGGTCAAAGGTCACACAGTCGAAATGCG showed a PBM binding z-score of 1.46.

Regarding CGAACTAGGTAATCCAGGACAGTGAATACATTGA, the PBM binding z-score is -0.454.

The subject of the next experiment is PPARa:RXRa (NR concentration 270 nM, RXRa partner concentration 90 nM). Described as above. A digest of the protocol: as §1
On to CAAACTAGGTCACCGGAAGGTCCAAGTCCGCATG, for which the PBM binding z-score amounted to 5.28.

Take TCTTGTAGATCATTAGAGGTTAAGAAAGTGCGCT: the PBM binding z-score came out at 1.77.

Turning to TCTTGTAGATCAACAGGAGGCTAAGAAAGATCGA, the PBM binding z-score was -0.00556.

Sequence TTAACAAGGTGAGCTGAGGTCGTTGATCCAACTC returned a PBM binding z-score of 1.72.

ACAGACAGGTGAGTGAAGCTAACTCAGCTGGACG: the PBM binding z-score was -0.342.

In the case of GCTGCTAGGTCAGGTTGGTCAGCTTACGGGTACG, the PBM binding z-score turned out to be 1.07.

Sequence ACTAGCAGGCCAAGTTTGGGTCACACAAACAAAG had a PBM binding z-score of 1.85.

TCTTGTAGATCAATAGCGGTTAAGAAAGTGCGCT showed a PBM binding z-score of 0.5.

ATCTCGAGGTAAGACTCAGTTCAGTGAAGAACGC: the PBM binding z-score was 0.0746.

AGAATGAGGTTAATATCAGGGAAACAGAATACAT had a PBM binding z-score of 2.98.

Turning to GCTAGCAGGCCATTTGGGTCATTCAATGACGGGC, the PBM binding z-score turned out to be 1.47.

Regarding GATACAGGGCCAAGGCCAGAGTACGCGTATTGAT, the PBM binding z-score was -0.662.

As for CGAAATAGGTCAAGGACAGTGAATCTCCGCACGC, the PBM binding z-score was found to be 5.27.

Regarding ATCTCTAGGTAAACAAGTTCAGTGAATGCCGAAC, the PBM binding z-score amounted to 1.04.

For the sequence AGATGTAGGTTATCGGGTCATTCAGTTTGCGCAT, the PBM binding z-score was determined as 4.89.

TCGTGTAGGTTAGTCGGGGCATTCAGCCAACATA returned a PBM binding z-score of 1.16.

TCTCAAAGTTCAAAGGTAACGTAAGTATCCACAC: the PBM binding z-score was determined as 5.43.

TCATATAGGTAAACAGATGAAAGTCCGTAAGTTA displayed a PBM binding z-score of 1.14.

The sequence CCTGCTAGGTCAGTGGTCAGCTAAAGCAGCTCGC returned a PBM binding z-score of 1.39.

TAAACAGGGTCAAAGGCCAGAGTACGAATGTCGA: the PBM binding z-score amounted to 6.49.

Turning to AGGACGAGGGCACGCTGAGTTGATAGCAGAGTAG, the PBM binding z-score came out at 1.45.

Sequence GATACAGGGTCAGCTGGAGGCCAGAGTATGGAAA displayed a PBM binding z-score of 4.47.

CGTCCGAGGTCAGCAGGTCAGTGAAAGCGACGTG displayed a PBM binding z-score of 5.44.

As to ATACCAAGGCGATCGTGAGGTCGTTGATACTAAC, the PBM binding z-score was 0.703.

In turn, TAGAGTAGGTTAGGGGCATTCAGAATGGCGTCGA displayed a PBM binding z-score of 2.24.

CCTTACGGGTCAACGTTATAGCACGGGTGGTACG came in with a PBM binding z-score of 4.99.

Regarding ATACCAAGGTGATCGTAAGGTCGTTGATACTAAC, the PBM binding z-score is 1.71.

As to ATACCAAGGTGATCGTGAGGTCGTGGATACTAAC, the PBM binding z-score was 2.17.

The sequence GCTCGGTGGACAAGGTCAGAGCTTTGTCCGTAGA registered a PBM binding z-score of 2.09.

Turning to CCTAGCTGGTCAGGAGGTCACACACCGGATATGA, the PBM binding z-score was 4.14.

AGAATGAGGTTATTAAGTTCAGGGAATTGCGGTC: the PBM binding z-score was 3.11.

Sequence TCTTGTAGATCAAAGGTTAACAAAGCCGAAGCCT displayed a PBM binding z-score of 4.9.

CGTGCAAGGTCAGCAGGTCAGTGAAAGCGACGTG registered a PBM binding z-score of 5.48.

GCGACTGGGGCATCAGCAGGTTACCAGAACTTAA registered a PBM binding z-score of 1.04.

Consider AGTCAAAGTTCATCTATGTAACGTAAGATATGCT, for which the PBM binding z-score is 4.44.

Regarding AGTCATAGTTCAGGACGAGGTAACGTAAAGCACG, the PBM binding z-score came to 1.54.

In turn, AGTCAAAGTGCACTAGGTAACGTAAGATTCAGCT returned a PBM binding z-score of 1.85.

TCGAGAAGGTTACCAATGGGGCATTCAGCTTTCT displayed a PBM binding z-score of 2.11.

TCTAGTTGGTCAAAGGTCACACAGTCGAAATGCG had a PBM binding z-score of 6.64.

Regarding CGAACTAGGTAATCCAGGACAGTGAATACATTGA, the PBM binding z-score amounted to 1.23.

These data come from the supplement of paper PMC6555819.
